Assay results reported in PubChem BioAssay AID1159580 (chemical genetic matrix, 2015).
Values joined by “and” are separate entries in the source; they are usually repeats but may differ in a detail not shown here. Identical values can stand only once. The campaign covered roughly 5,500 compounds. About 2,000 (36%) were called active. Inconclusive results (about 18%) are left out. Cut-off read from the data, not from the text of the source: active = normalized growth mostly below about 0.91 (no sharp cut-off); inconclusive = no clear call, values can overlap the other calls; inactive = mostly above about 0.92. This is one part of the list.

Assay: chemical genetic growth profiling, strain panel (AID 1159580);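 note: tested at 20 µM; growth read once vehicle control cultures reached saturation at 30 °C; 1 = growth at the plate median or of vehicle wells; lower values mean less growth of the strain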
Settings: S. cerevisiae deletion strains, growth OD

Measured: normalized growth

COC(=O)C[C@H]1C(C)(C)[C@@H](OC(C)=O)[C@@H]2CC3=C4CC(=O)O[C@@H](c5ccoc5)[C@]4(C)CCC3[C@@]1(C)C2=O (stereo partly specified)
inactive: locus YAL021C, strain ccr4, hits give low values 1.04 | locus YAL026C, strain drs2, hits give low values 0.998 | locus YAL030W, strain snc1, hits give low values 0.996 | locus YBL061C, strain skt5, hits give low values 0.991 | locus YBR009C, strain hhf1, hits give low values 1 | locus YBR021W, strain FUR4, hits give low values 1.01 | locus YBR023C, strain chs3, hits give low values 1 | locus YBR171W, strain sec66, hits give low values 0.996 | locus YBR229C, strain ROT2, hits give low values 0.997 | locus YBR231C, strain swc5, hits give low values 0.971 | locus YBR279W, strain paf1, hits give low values 0.999 | locus YCL011C, strain gbp2, hits give low values 1.01 | locus YCL016C, strain dcc1, hits give low values 1.01 | locus YCL029C, strain bik1, hits give low values 0.998 | locus YCL061C, strain MRC1, hits give low values 0.999 | locus YCL069W, strain vba3, hits give low values 0.984 | locus YCR088W, strain abp1, hits give low values 0.995 | locus YDL005C, strain med2, hits give low values 0.991 | locus YDL035C, strain GPR1, hits give low values 0.986 | locus YDL040C, strain nat1, hits give low values 0.995 | locus YDL074C, strain BRE1, hits give low values 0.996 | locus YDL101C, strain DUN1, hits give low values 1.02 | locus YDL185W, strain tfp1, hits give low values 1.01 | locus YDL192W, strain arf1, hits give low values 0.998 | locus YDR001C, strain nth1, hits give low values 0.997 | locus YDR069C, strain doa4, hits give low values 0.982 | locus YDR101C, strain arx1, hits give low values 0.976 | locus YDR137W, strain rgp1, hits give low values 0.997 | locus YDR159W, strain sac3, hits give low values 0.962 | locus YDR162C, strain NBP2, hits give low values 0.983 | locus YDR195W, strain ref2 0.938 | locus YDR297W, strain sur2, hits give low values 0.983 | locus YDR318W, strain mcm21, hits give low values 0.998 | locus YDR334W, strain swr1, hits give low values 0.99 | locus YDR335W, strain msn5, hits give low values 1 | locus YDR388W, hits give low values 1.01 | locus YDR392W, strain spt3, hits give low values 0.963 | locus YDR502C, strain sam2, hits give low values 1 | locus YEL003W, strain gim4, hits give low values 0.978 | locus YEL037C, strain rad23, hits give low values 0.989 | locus YEL061C, strain CIN8 (second series), hits give low values 0.99 | locus YER015W, strain faa2, hits give low values 1 | locus YER016W, strain bim1, hits give low values 0.995 | locus YER110C, hits give low values 1 | locus YER111C, strain swi4, hits give low values 1 | locus YER155C, strain BEM2 (second series), hits give low values 1.01 | locus YER155C, strain BEM2, hits give low values 0.997 | locus YER167W, strain BCK2, hits give low values 0.998 | locus YFR010W, strain ubp6, hits give low values 0.976 | locus YGL078C, strain dbp3, hits give low values 1.01 | locus YGL086W, strain mad1, hits give low values 1.01 | locus YGL167C, strain pmr1, hits give low values 1.01 | locus YGL173C, strain kem1, hits give low values 0.989 | locus YGL227W, strain vid30, hits give low values 0.993 | locus YGL240W, strain doc1, hits give low values 1 | locus YGL248W, strain PDE1, hits give low values 1 | locus YGL253W, strain hxk2, hits give low values 0.913 | locus YGR078C, strain PAC10, hits give low values 1.01 | locus YGR135W, strain pre9, hits give low values 1.02 | locus YGR252W, strain gcn5, hits give low values 1.01 | locus YHR013C, strain ard1, hits give low values 1.01 | locus YHR027C, strain rpn1, hits give low values 1 | locus YHR030C, strain SLT2, hits give low values 1 and 0.993 | locus YHR079C, strain IRE1 (second series), hits give low values 0.996 | locus YHR079C, strain IRE1, hits give low values 0.992 | locus YHR094C, strain hxt1, hits give low values 1 | locus YHR129C, strain ARP1, hits give low values 1.01 | locus YHR142W, strain chs7, hits give low values 0.988 | locus YHR200W, strain rpn10, hits give low values 1.01 | locus YIL066C, strain RNR3, hits give low values 1.01 | locus YIL073C, strain SPO22, hits give low values 1.02 | locus YIL125W, strain kgd1, hits give low values 0.993 | locus YIR030C, strain dcg1, hits give low values 1 | locus YJL092W, strain hpr5, hits give low values 0.996 | locus YJL095W, strain BCK1 (second series), hits give low values 1.01 | locus YJL095W, strain BCK1, hits give low values 1.04 and 0.984 | locus YJL115W, strain asf1, hits give low values 0.997 | locus YJL129C, strain trk1, hits give low values 0.952 | locus YJL134W, strain LCB3, hits give low values 0.998 | locus YJL154C, strain vps35, hits give low values 0.998 | locus YJL164C, strain tpk1, hits give low values 1.03 | locus YJL166W, strain qcr8, hits give low values 1 | locus YJL168C, strain set2, hits give low values 0.995 | locus YJL187C, strain SWE1 (second series), hits give low values 1.03 | locus YJL187C, strain SWE1, hits give low values 1.01 | locus YJR043C, strain POL32, hits give low values 0.987
